An excerpt weighted towards active compounds, which were near 6.7% of everything screened.
T cruzi growth-1: T. cruzi intracellular proliferation inhibitors, primary screen, cell-based, beta-gal Tulahuen parasites, NIH3T3 host, luminescence | T. cruzi beta-gal in NIH3T3, GalScreen luminescence, 90 h | inhibition, % at 8.34 µM | 77,000 compounds, 5.9% hits | AID 624255, 2012;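 active = mean inhibition above about 93%, with at least 55% of replicates each passing it, limit read from the data, passing the limit was not always enough; inconclusive = only one of those two conditions holds; inactive = neither condition holds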
C diff growth: C. difficile growth inhibitors, primary screen, HTS; growth activity, negative = inhibition, % at 16 µg/mL (by protocol); Clostridium difficile clinical isolate growth, OD600, 24 h; stronger effect = lower value; 86,000 compounds, 0.25% hits;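 active = mean growth activity at or below -80% and every replicate also at or below -80%; inconclusive = mean at or below -80% but some replicate above -80%; inactive = mean growth activity above -80%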
Pf Dd2 growth: P. falciparum Dd2 growth inhibitors, primary screen, SYBR Green fluorescence, single dose replicates; AID 1159554, 2015; activity change, % at 10 µM; 94,000 compounds, 2.3% hits; 72 h; stronger effect = lower value; in the data active = activity change below about -80%; inconclusive = no clear call, values can overlap the other calls
T cruzi growth-2: T. cruzi intracellular proliferation inhibitors, confirmation, cell-based, NIH3T3 host, beta-gal parasite, luminescence, cherry-pick. shares compounds with T cruzi growth-1. T. cruzi beta-gal in NIH3T3, GalScreen luminescence, 90 h. AID 651739, 2012. 5,600 compounds, 72% hits. inhibition, % at 8.35 µM;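 active = mean replicate inhibition above about 95% and at least 55% of replicates individually reaching it, limit read from the data; inconclusive = only one of the two criteria is met; inactive = neither criterion is met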
T cruzi growth-3: inhibitors of intracellular T. cruzi replication, confirmation, NIH3T3 host cells, beta-gal parasites, cherry-pick, set 2. inhibition, % at 2.09 µM. 5,600 compounds, 21% hits. AID 651740, 2012. T. cruzi beta-gal in NIH3T3, GalScreen luminescence, 90 h. shares compounds with T cruzi growth-1;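 active = mean inhibition above about 95%, with at least 55% of replicates also reaching it, limit read from the data; inconclusive = meets just one of the two conditions; inactive = meets neither condition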
NIH3T3 tox: cytotoxicity in mouse NIH/3T3 fibroblasts, confirmation, cytotoxicity control for T. cruzi proliferation inhibitor project, cell-based, cherry-pick, single point; NIH/3T3 viability, CellTiter-Glo ATP luminescence, 90 h; shares compounds with T cruzi growth-1; 5,600 compounds, 14% hits; cytotoxicity (signal decrease), % at 8.35 µM;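 active = mean signal decrease across replicates above about 35% based on untreated-well scatter, with enough replicates individually passing, limit read from the data; inconclusive = no rule stated though some were filed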
NIH3T3 tox 2: NIH/3T3 fibroblast cytotoxicity, confirmation, cytotoxicity control, cell-based, cherry-pick, single point, set 2; shares compounds with T cruzi growth-1; NIH/3T3 viability, CellTiter-Glo ATP luminescence, 90 h; inhibition, % at 24.9 µM; 5,600 compounds, 56% hits; AID 651744, 2012;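 active = mean loss of cell viability signal at or above a set limit, and enough replicates individually reaching it; inconclusive = meets only the mean limit or only the replicate share; inactive = meets neither condition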
A number is an active result; – = inactive; ? = inconclusive; · = no result shown.

SMILES	T cruzi growth-1	C diff growth	Pf Dd2 growth	T cruzi growth-2	T cruzi growth-3	NIH3T3 tox	NIH3T3 tox 2
C[C@@H]1CN([C@H](C)CO)C(=O)c2cc(C#Cc3ccccc3F)cnc2O[C@@H]1CN(C)C(=O)Cc1ccncc1	–	–	–	·	·	·	·
O=C(c1ccc(F)cc1)N1CCCCN2[C@@H](CO)[C@@H](c3ccc(-c4ccc(F)cc4)cc3)[C@@H]2C1	–	–	–	·	·	·	·
Cc1ccc(S(=O)(=O)Nc2ccc3c(c2)C(=O)N([C@H](C)CO)C[C@@H](C)[C@@H](CN(C)S(=O)(=O)c2ccc(Cl)cc2)OCCCC[C@H](C)O3)cc1	117.1	–	-85.6	96.8	106.8	–	–
C[C@H]1CN([C@@H](C)CO)C(=O)Cc2cc(NC(=O)Nc3cccc4ccccc34)ccc2O[C@H]1CN(C)C	·	–	–	·	·	·	·
O=S(=O)(c1ccc(F)cc1)N1CCCCN2[C@@H](CO)[C@@H](c3ccc(C#CC4CC4)cc3)[C@@H]2C1	–	–	–	·	·	·	·
C[C@@H]1CN([C@H](C)CO)S(=O)(=O)c2ccc(-c3ccncc3)cc2O[C@@H]1CN(C)Cc1ccc(Oc2ccccc2)cc1	116	–	-87	99	107	84	89
Cc1ccc(S(=O)(=O)Nc2ccc3c(c2)C(=O)N([C@H](C)CO)C[C@@H](C)[C@@H](CN(C)S(=O)(=O)c2ccc(Cl)cc2)OCCCC[C@@H](C)O3)cc1	119.5	–	-85.0	103.4	114.7	–	–
CCCNC(=O)N[C@H]1CC[C@H](CCNS(=O)(=O)c2cccc(F)c2)O[C@H]1CO	–	·	–	·	·	·	·
C[C@@H]1CN([C@@H](C)CO)C(=O)c2cc(C#Cc3ccccc3F)cnc2O[C@H]1CN(C)C(=O)Cc1ccccc1	120	–	–	111	106	–	?
COc1cccc(NC(=O)N(C)C[C@H]2Oc3cc(C#Cc4ccccc4)ccc3S(=O)(=O)N([C@H](C)CO)C[C@H]2C)c1	85	–	–	100	114	–	–
C[C@H](CO)N1C[C@H](C)[C@H](CN(C)Cc2ccc3c(c2)OCO3)Oc2c(NS(C)(=O)=O)cccc2C1=O	–	–	–	·	·	·	·
C[C@@H]1CN([C@@H](C)CO)C(=O)c2cc(/C=C/c3ccccc3)cnc2O[C@H]1CN(C)Cc1ccccc1	133	–	–	107	109	–	104
O=C(CC1CC1)N1CC[C@@H]2[C@H]1c1cc(-c3ccccc3)ccc1N[C@@H]2CO	–	–	–	·	·	·	·
COCC(=O)N1CCCCN2[C@H](CO)[C@H](c3ccc(-c4ccc(C)cc4)cc3)[C@@H]2C1	–	–	–	·	·	·	·
C[C@H](CO)N1C[C@H](C)[C@@H](CN(C)S(=O)(=O)c2ccccc2F)OCc2ccccc2-c2c(n(C)c3ccccc23)C1=O	–	–	–	·	·	·	·
C[C@@H]1CCCCO[C@H](CN(C)Cc2ccc(C(F)(F)F)cc2)[C@H](C)CN([C@@H](C)CO)C(=O)c2cc(NC(=O)Nc3cccc4ccccc34)ccc2O1	?	–	–	103	109	?	–
CCCC#Cc1ccc([C@@H]2[C@@H](CO)N(C(=O)CN3CCOCC3)[C@H]2C#N)cc1	?	–	–	·	·	·	·
C[C@@H](O)C#Cc1ccc([C@@H]2[C@H](CO)N3CCCCN(C(=O)c4ccncc4)C[C@@H]23)cc1	–	–	–	·	·	·	·
C[C@H](NC(=O)C[C@H]1C[C@@H]2c3cc(NC(=O)Nc4ccc(C(F)(F)F)cc4)ccc3O[C@@H]2[C@@H](CO)O1)c1ccccc1	–	–	–	·	·	·	·
CO[C@H]1CN(C)C(=O)c2ccc(NC(C)=O)cc2OC[C@H](C)N(C(=O)c2ccccn2)C[C@H]1C	–	·	–	·	·	·	·
C[C@@H]1CCCCO[C@H](CN(C)Cc2ccc3c(c2)OCO3)[C@@H](C)CN([C@H](C)CO)C(=O)c2cc(NC(=O)Nc3cccc4ccccc34)ccc2O1	–	·	–	·	·	·	·
C[C@@H]1CN([C@@H](C)CO)C(=O)c2cc(NC(=O)C3CC3)ccc2O[C@@H]1CN(C)CC1CC1	–	–	–	·	·	·	·
C[C@@H]1CCCCO[C@H](CN(C)C(=O)Nc2ccccc2)[C@H](C)CN([C@@H](C)CO)C(=O)c2cc(NC(=O)Cc3ccccc3)ccc2O1	–	·	–	·	·	·	·
O=S(=O)(c1ccccc1F)N1CCCCN2[C@@H](CO)[C@@H](c3ccc(-c4ccncc4)cc3)[C@@H]2C1	?	–	–	107.0	–	–	26.5
C[C@H]1CCCCO[C@H](CN(C)S(=O)(=O)c2ccccc2)[C@@H](C)CN([C@@H](C)CO)C(=O)c2cc(NC(=O)Nc3ccc(F)cc3)ccc2O1	106	–	–	110	–	–	–
SMILES	T cruzi growth-1	C diff growth	Pf Dd2 growth	T cruzi growth-2	T cruzi growth-3	NIH3T3 tox	NIH3T3 tox 2
CC=Cc1ccc2n(c1=O)C[C@H]1[C@H](CO)[C@@H](C(=O)NCCC)[C@@H]2N1CC1CCOCC1 (mixture of isomers)	–	–	–	·	·	·	·
O=C(c1ccc(F)cc1)N1CCCCN2[C@H](CO)[C@H](c3ccc(-c4ccc(F)cc4)cc3)[C@H]2C1	107.1	–	–	103.2	–	–	105.5
C[C@H]1CCCCO[C@@H](CN(C)C(=O)c2ccccc2)[C@@H](C)CN([C@@H](C)CO)C(=O)c2cc(NC(=O)CCC(F)(F)F)ccc2O1	–	–	–	·	·	·	·
COc1ccc(S(=O)(=O)N2CC[C@H]3[C@H](CO)Nc4ccc(C#Cc5ccccc5OC)cc4[C@H]32)cc1	·	–	–	·	·	·	·
O=C(N[C@@H]1CC[C@@H](CCn2cc(-c3ccccc3F)nn2)O[C@H]1CO)c1ccc2c(c1)OCO2	–	·	–	·	·	·	·
CCCNC(=O)[C@H]1[C@H](CO)[C@H]2Cn3c(ccc(-c4ccccc4OC)c3=O)[C@@H]1N2C(=O)NCCC	–	–	–	·	·	·	·
OC[C@@H]1[C@H](c2ccc(-c3cccnc3)cc2)[C@@H]2CN(CC3CCOCC3)CCCCN12	–	–	–	·	·	·	·
COc1ccc(S(=O)(=O)N(C)C[C@@H]2OCCCC[C@@H](C)Oc3ccc(NC(=O)Nc4ccccc4)cc3C(=O)N([C@H](C)CO)C[C@@H]2C)cc1	–	–	–	·	·	·	·
COc1ccccc1-c1ccc([C@@H]2[C@H](C#N)N(C(=O)C3CC3)[C@H]2CO)cc1	101.8	–	–	–	–	–	46.9
CCNC(=O)Nc1ccc2c(c1)C(=O)N(C)[C@H]1CC[C@H](CC(=O)N[C@H](C)c3ccccc3)O[C@H]1CO2	–	–	·	·	·	·	·
C[C@H]1CN([C@@H](C)CO)S(=O)(=O)c2ccc(-c3cccc(F)c3)cc2O[C@H]1CN(C)C(=O)c1cccc(F)c1	–	–	–	·	·	·	·
O=C(C[C@H]1C=C[C@H](NC(=O)c2ccc(F)cc2)[C@@H](CO)O1)NCCc1ccccc1	–	–	–	·	·	·	·
CCCN(C)C[C@H]1Oc2cc(C#Cc3ccccn3)ccc2S(=O)(=O)N([C@@H](C)CO)C[C@H]1C	–	–	–	·	·	·	·

Screens as filed in PubChem BioAssay.
